Compound activity: PubChem, Sanford-Burnham Center for Chemical Genomics
C8 TRAIL sens: sensitizes caspase-8 expressing cells to TRAIL. NB7+C8 cells + TRAIL, ATPlite viability luminescence. inhibition (viability loss, TRAIL sensitization), % at 10 µM. actives 1% (n = 360,000). AID 624354;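 active = compounds causing at least 50% loss of cell viability in the single-dose screen, relative to plate controls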
PPC-1+TRAIL kill: kills PPC-1 cancer cells in the presence of TRAIL; PPC-1 cells + TRAIL, ATPLite viability luminescence; cell killing (% activity), % at 4 µM or 5 µM; actives 0.41% (n = 220,000); AID 1443;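 active = cell killing above 50% in the first pass at 4 µM, then a duplicate retest at 5 µM averaging 50% or more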
SENP8 block-1: inhibitors of human SENP8 protease; Q96LD8; recombinant SENP8, Nedd8 substrate fluorescence; inhibition, % at 20 µM; actives 0.64% (n = 360,000); in the data active = inhibition mostly above about 40%, no sharp cut-off; inactive = mostly below about 27%
Target sequence (Q96LD8 whole entry, looked up): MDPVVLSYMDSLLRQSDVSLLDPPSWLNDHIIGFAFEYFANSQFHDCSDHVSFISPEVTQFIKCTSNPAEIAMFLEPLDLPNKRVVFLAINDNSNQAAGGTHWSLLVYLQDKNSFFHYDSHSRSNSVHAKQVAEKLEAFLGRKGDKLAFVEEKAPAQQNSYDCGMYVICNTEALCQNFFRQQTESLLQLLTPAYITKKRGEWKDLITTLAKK
SENP8 block-2: SENP8 protease inhibition. Q96LD8. purified SENP8, Z-RLRGG-aminoluciferin cleavage, luminescence. inhibition, % at 10 µM. actives 1.2% (n = 330,000). AID 2540; in the data active = inhibition above about 50%
SENP7 block: blocks the human protease SENP7; AID 434973; Q9BQF6; inhibition, % at 5 µM; actives 1.5% (n = 330,000); recombinant SENP7, Z-RLRGG-aminoluciferin luminescence, 40 min;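 active = inhibition above about 50% at the single test dose, limit read from the data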
SENP6 block: SENP6 protease inhibition; inhibition, % at 10 µM; AID 2599; actives 1.8% (n = 330,000); Q9GZR1; Recombinant SENP6 catalytic domain, aminoluciferin luminescence;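 active = inhibition above about 50% at the single tested dose, limit read from the data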
Target sequence (Q9GZR1 628-1112 limits assumed): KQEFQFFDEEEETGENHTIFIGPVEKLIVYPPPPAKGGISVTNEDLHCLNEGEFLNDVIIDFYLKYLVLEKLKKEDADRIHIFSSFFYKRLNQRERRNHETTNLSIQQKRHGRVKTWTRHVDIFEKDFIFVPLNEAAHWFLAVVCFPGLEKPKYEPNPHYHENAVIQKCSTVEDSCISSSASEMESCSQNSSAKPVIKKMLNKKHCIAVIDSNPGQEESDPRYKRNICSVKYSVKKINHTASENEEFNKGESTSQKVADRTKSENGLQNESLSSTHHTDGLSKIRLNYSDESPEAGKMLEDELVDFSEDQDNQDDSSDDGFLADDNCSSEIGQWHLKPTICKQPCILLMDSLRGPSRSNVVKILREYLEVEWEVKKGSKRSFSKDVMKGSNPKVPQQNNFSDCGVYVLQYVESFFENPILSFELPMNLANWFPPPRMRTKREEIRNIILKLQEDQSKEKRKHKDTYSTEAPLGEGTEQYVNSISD
Each line names hits and unclear results; the compound was inactive in the other large screens; ! = a repeat was not active. The list is not random: actives were taken first. Their share in the collection is about 3%.

C[C@@H]1CCCCO[C@H](CN(C)S(=O)(=O)c2cn(C)cn2)[C@@H](C)CN([C@H](C)CO)C(=O)c2cc(NC(=O)c3ccncc3)ccc2O1	none (no result: PPC-1+TRAIL kill, SENP8 block-2, SENP7 block, SENP6 block)
O=C(COc1cc(F)ccc1[N+](=O)[O-])NCCN1C(=O)CSC1=O	none (no result: PPC-1+TRAIL kill)
Cc1nc(NC(=O)c2cncc(Br)c2)ccc1Br	none (no result: PPC-1+TRAIL kill)
O=Cc1ccc(-c2cccc([N+](=O)[O-])c2)o1	none
Cc1c(NS(=O)(=O)c2ccc(N)cc2)c(=O)n(-c2ccccc2)n1C	none (no result: PPC-1+TRAIL kill)
COc1ccc(CC(Cc2ccc(OC)c(OC)c2)NC=O)cc1OC	none (no result: PPC-1+TRAIL kill, SENP8 block-2, SENP7 block, SENP6 block)
CC(=O)NCCc1ccc(C(=O)CSc2nnc(C3CC3)n2C2CC2)cc1	none (no result: PPC-1+TRAIL kill)
COc1cccc(N2C(=NC(=O)COc3ccccc3)SC3CS(=O)(=O)CC32)c1 (stereo unspecified)	none (no result: PPC-1+TRAIL kill)
CCCCNC(=O)N(O)C1N(/N=C/c2ccccc2OC)C(=S)SC1(C)C (stereo unspecified)	none (no result: PPC-1+TRAIL kill)
CCN(CC(=O)Nc1ccc(NC(C)=O)cc1)C(=O)c1cn(-c2ccccc2)nc1-c1cccs1	none (no result: PPC-1+TRAIL kill)
Cc1ccc(NC(=O)Nc2nc3ccc(S(C)(=O)=O)cc3s2)cc1	none (no result: PPC-1+TRAIL kill)
O=C(Nc1cccc(Br)c1)c1ccc(OC2CSC2)cc1	SENP8 block-2 90, SENP7 block 96, SENP6 block 92 (no result: C8 TRAIL sens, SENP8 block-1)
COc1ccccc1/C=C/C1(C(=O)NC2CCCC2)CC(=O)N1c1ccc(F)cc1 (stereo unspecified)	C8 TRAIL sens 92.4
CC(=O)c1cccc(NC(=O)CCc2nc3sc4c(c3c(=O)[nH]2)CCCC4)c1	none (no result: PPC-1+TRAIL kill)
CC(C)c1ccc(N=C2N=C(N)c3ccccc32)cc1	C8 TRAIL sens 57
Cc1cc(C(=O)COC(=O)c2ccc[nH]c2=O)c(C)n1-c1ccc(F)cc1	C8 TRAIL sens 52
CCOC(=O)Cc1csc(NC(=S)NC(=O)c2ccc(C)cc2)n1	C8 TRAIL sens 82
O=C(/C=C/[C@H]1O[C@@H](n2cnc3c(NC(=O)c4ccccc4)ncnc32)[C@H](O)[C@@H]1O)NCC1CCCO1 (stereo partly specified)	C8 TRAIL sens 54 (no result: PPC-1+TRAIL kill, SENP8 block-2, SENP7 block, SENP6 block)
CCc1ccc(-c2cc(C(=O)NCc3ccccn3)c3ccccc3n2)cc1	C8 TRAIL sens 59.8
Cc1ccc(-n2nnc(-c3cccnc3)n2)cc1	none (no result: PPC-1+TRAIL kill)
CO/N=C/C(=N\Nc1ccc(C)cc1)C(=O)c1ccc(OC)cc1	SENP8 block-1 51
CNC[C@H](CC1CCCCC1)NC[C@H](Cc1ccccc1)NCCC12CC3CC(CC(C3)C1)C2	C8 TRAIL sens 96 (no result: PPC-1+TRAIL kill)
CCCCCNCc1ccc(Cl)cc1	none
CC(C)C[C@H](NC(=O)N1CCCCCC1)C(=O)O	none
C=CCn1c(C)cc(C(=O)COC(=O)[C@@H](NC(=O)c2ccccc2Cl)C(C)C)c1C	C8 TRAIL sens 85.3, PPC-1+TRAIL kill 76.6
Nc1nonc1N/N=C/c1c(O)ccc2ccccc12	none
COc1ccc2ccc(=O)oc2c1CC(=O)C(C)C	none (no result: PPC-1+TRAIL kill)
CC(C)c1ccc(/C=N/NC(=O)c2c(Cl)cnn2C)cc1	C8 TRAIL sens 83
CN(C)CCCNC(=O)c1ccc(-c2nc(-c3ccc(Cl)cc3)cs2)cc1	C8 TRAIL sens 89.8
COc1ccc(NC(=O)c2cc(-c3ccccc3Cl)on2)cc1OC	none (no result: PPC-1+TRAIL kill)
CN(N)c1nc(-c2ccccc2)nnc1C(F)(F)F	none
CCOc1ccc(C(=O)Nc2cccc([N+](=O)[O-])c2)cc1Br	SENP7 block 56
O=C(CSc1nnc(NC(=O)c2ccccc2)s1)NC1CCCC1	C8 TRAIL sens 57 (no result: PPC-1+TRAIL kill)
C/C(=N\NC(=O)c1cccc(S(=O)(=O)N2CCOCC2)c1)c1ccc(C)cc1	none (no result: PPC-1+TRAIL kill)
O=C(CN1C(=O)c2ccccc2S1(=O)=O)c1cccc(Br)c1	none (no result: PPC-1+TRAIL kill)
CC1Oc2ccccc2C=C1/C=N/NC(=O)c1ccccc1O (stereo unspecified)	C8 TRAIL sens 50
CNC(=O)/C(C#N)=C/c1ccc(-c2nc3ccccc3s2)o1	SENP7 block 64.4
O=C1CC(c2ccc(O)c(O)c2)Oc2c1ccc(O)c2O (stereo unspecified)	SENP8 block-1 51
CCOC(=O)c1cnc2c(-c3cccc(Br)c3)cnn2c1C	SENP7 block 55.3
Cc1noc(C)c1COc1ccccc1C(=O)N(C)Cc1ccco1	none (no result: PPC-1+TRAIL kill)
Cc1ccc(/C=N/NC(=O)c2ccc3ccccc3c2)s1	none (no result: PPC-1+TRAIL kill)
CCCCCCCCCCCCCCCC[N+](C)(C)CCN(Cc1ccc(OC)cc1)c1ncccn1	C8 TRAIL sens 53.4 (no result: PPC-1+TRAIL kill)
CNc1nc(Nc2ccc(Br)cc2)nc(N)c1[N+](=O)[O-]	SENP7 block 88
O=C(NCc1ccccc1)c1ccc(OC2CSC2)cc1	none
Cc1ccc(-c2nnc(NC(=O)c3ccco3)s2)cc1	C8 TRAIL sens 68 (no result: PPC-1+TRAIL kill)
O=C(NCc1ccccc1)C(=O)Nc1cccc(C(=O)O)c1	SENP8 block-2 83.6, SENP7 block 93.0, SENP6 block 92.8
CC(C)C[C@H]1CN(CCCC[C@@H]2CNC(=O)C(=O)N2CC2CCCCC2)C(=O)C(=O)N1CCC1CCCCC1	none (no result: PPC-1+TRAIL kill, SENP8 block-2, SENP7 block, SENP6 block)
COc1ccc(-c2nnc(NC(=O)c3ccco3)s2)cc1	C8 TRAIL sens 60 (no result: PPC-1+TRAIL kill)
Nc1cccc(C(=O)OCC(=O)c2ccccc2)c1	SENP8 block-2 55, SENP7 block 70, SENP6 block 68
CCOc1ccc(-c2cc(C(=O)N/N=C/c3cccnc3)c3ccccc3n2)cc1	C8 TRAIL sens 73.5 (no result: PPC-1+TRAIL kill)
COc1cccc(NC(=O)/C=C/c2ccccc2[N+](=O)[O-])c1	SENP8 block-2 90, SENP7 block 94, SENP6 block 98
Cc1cc(=O)c2c(o1)C(=O)c1occc1C2=O	SENP8 block-1 75.3 (no result: PPC-1+TRAIL kill, SENP8 block-2, SENP7 block, SENP6 block)
O=C(/C=C/c1ccc([N+](=O)[O-])cc1)Nc1ncc([N+](=O)[O-])s1	C8 TRAIL sens 59 (no result: SENP8 block-2, SENP7 block, SENP6 block)
COc1ccc(S(=O)(=O)N2CCN(c3ccc4nnc(-c5ccccc5)n4n3)CC2)cc1	C8 TRAIL sens 54
CCCNC(=O)c1oc2ccc3c(c2c1C)C=CC(C)(C)O3	none (no result: PPC-1+TRAIL kill)
Cc1cccc(NC(=O)c2nc[nH]c2C(=O)N[C@@H](CCCCNC(=O)OC(C)(C)C)C(=O)OC(C)(C)C)c1	C8 TRAIL sens 51.0
CCOc1ccc(-c2cc(C(=O)N3CCCC3)c3ccccc3n2)cc1	C8 TRAIL sens 64.3 (no result: PPC-1+TRAIL kill)
CCc1c(C)[nH]n(-c2nc(-c3ccccc3)cs2)c1=O	none
COc1ccc(-c2cc(C(=O)N3CCN(c4ncccn4)CC3)c3ccccc3n2)cc1	C8 TRAIL sens 63.6 (no result: PPC-1+TRAIL kill)
O=C(Nc1cccc(Cl)c1)Nc1cccc(C(=O)O)c1	SENP8 block-2 87.3, SENP7 block 93.0, SENP6 block 95.7
O=c1c2ccccc2oc2ccc(NCCCn3ccnc3)cc12	C8 TRAIL sens 50 (no result: PPC-1+TRAIL kill)
Cc1ccc(-c2ccc(/C=N/NC(=O)c3ccccc3O)o2)cc1	SENP7 block 54, SENP6 block 58 (no result: C8 TRAIL sens, SENP8 block-1)
